According to PubChem BioAssay AID1159580 (chemical genetic matrix, 2015):
Values joined by “and” are separate entries in the source; they are usually repeats but may differ in a detail not shown here. Equal entries are not always repeated. Hit rate of the full screen: of about 5,500 compounds, about 2,000 (36%) were called active. Inconclusive results (about 18%) are left out. No stated cut-off is given here; in the data, active means normalized growth mostly below about 0.91 (no sharp cut-off); inconclusive means no clear call, values can overlap the other calls; inactive means mostly above about 0.92. The list shows a part of the results.

Test: chemical genetic growth profiling, strain panel (AID 1159580);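 further: tested at 20 µM; growth read once vehicle control cultures reached saturation at 30 °C; 1 = growth at the plate median or of vehicle wells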
Conditions: S. cerevisiae deletion strains, growth OD

Measured: normalized growth

Nc1ncnc2nc[nH]c12
inactive: locus YAL013W, strain DEP1, stronger effect = lower value 0.94 | locus YAL021C, strain ccr4, stronger effect = lower value 0.99 | locus YAL026C, strain drs2, stronger effect = lower value 0.99 | locus YAL030W, strain snc1, stronger effect = lower value 0.981 | locus YBL061C, strain skt5, stronger effect = lower value 0.98 | locus YBR009C, strain hhf1, stronger effect = lower value 0.992 | locus YBR023C, strain chs3, stronger effect = lower value 0.986 | locus YBR171W, strain sec66, stronger effect = lower value 0.976 | locus YBR229C, strain ROT2, stronger effect = lower value 1.02 | locus YBR231C, strain swc5, stronger effect = lower value 0.982 | locus YBR279W, strain paf1, stronger effect = lower value 0.993 | locus YCL011C, strain gbp2, stronger effect = lower value 0.978 | locus YCL016C, strain dcc1, stronger effect = lower value 0.973 | locus YCL029C, strain bik1, stronger effect = lower value 0.923 | locus YCL061C, strain MRC1, stronger effect = lower value 0.981 | locus YCL069W, strain vba3, stronger effect = lower value 0.99 | locus YCR088W, strain abp1, stronger effect = lower value 0.985 | locus YDL005C, strain med2, stronger effect = lower value 0.985 | locus YDL035C, strain GPR1, stronger effect = lower value 0.894 | locus YDL040C, strain nat1, stronger effect = lower value 0.983 | locus YDL101C, strain DUN1, stronger effect = lower value 0.968 | locus YDL185W, strain tfp1, stronger effect = lower value 1.01 | locus YDR001C, strain nth1, stronger effect = lower value 0.983 | locus YDR069C, strain doa4, stronger effect = lower value 1.01 | locus YDR137W, strain rgp1, stronger effect = lower value 0.985 | locus YDR150W, strain NUM1, stronger effect = lower value 1.02 | locus YDR159W, strain sac3, stronger effect = lower value 1 | locus YDR162C, strain NBP2, stronger effect = lower value 0.951 | locus YDR195W, strain ref2 0.998 | locus YDR297W, strain sur2, stronger effect = lower value 1.01 | locus YDR318W, strain mcm21, stronger effect = lower value 0.939 | locus YDR334W, strain swr1, stronger effect = lower value 0.982 | locus YDR335W, strain msn5, stronger effect = lower value 0.984 | locus YDR388W, stronger effect = lower value 0.98 | locus YDR392W, strain spt3, stronger effect = lower value 0.968 | locus YEL003W, strain gim4, stronger effect = lower value 1.01 | locus YEL037C, strain rad23, stronger effect = lower value 0.984 | locus YEL061C, strain CIN8 (second series), stronger effect = lower value 0.986 | locus YEL061C, strain CIN8, stronger effect = lower value 0.996 | locus YER015W, strain faa2, stronger effect = lower value 0.994 | locus YER016W, strain bim1, stronger effect = lower value 0.994 | locus YER110C, stronger effect = lower value 1 | locus YER111C, strain swi4, stronger effect = lower value 0.983 | locus YER155C, strain BEM2 (second series), stronger effect = lower value 0.989 | locus YER167W, strain BCK2, stronger effect = lower value 1.01 | locus YFR010W, strain ubp6, stronger effect = lower value 0.982 | locus YGL078C, strain dbp3, stronger effect = lower value 0.969 | locus YGL167C, strain pmr1, stronger effect = lower value 0.979 | locus YGL173C, strain kem1, stronger effect = lower value 0.984 | locus YGL227W, strain vid30, stronger effect = lower value 0.987 | locus YGL240W, strain doc1, stronger effect = lower value 0.997 | locus YGL248W, strain PDE1, stronger effect = lower value 0.9 | locus YGL253W, strain hxk2, stronger effect = lower value 0.987 | locus YGR135W, strain pre9, stronger effect = lower value 0.922 | locus YHR013C, strain ard1, stronger effect = lower value 0.975 | locus YHR027C, strain rpn1, stronger effect = lower value 0.979 | locus YHR079C, strain IRE1 (second series), stronger effect = lower value 0.974 | locus YHR079C, strain IRE1, stronger effect = lower value 1.02 | locus YHR094C, strain hxt1, stronger effect = lower value 0.999 | locus YHR142W, strain chs7, stronger effect = lower value 0.955 | locus YHR200W, strain rpn10, stronger effect = lower value 0.998 | locus YIL125W, strain kgd1, stronger effect = lower value 0.991 | locus YIR030C, strain dcg1, stronger effect = lower value 0.988 | locus YJL092W, strain hpr5, stronger effect = lower value 0.99 | locus YJL095W, strain BCK1 (second series), stronger effect = lower value 0.984 | locus YJL115W, strain asf1, stronger effect = lower value 0.99 | locus YJL129C, strain trk1, stronger effect = lower value 0.99 | locus YJL134W, strain LCB3, stronger effect = lower value 1.02 | locus YJL154C, strain vps35, stronger effect = lower value 0.997 | locus YJL164C, strain tpk1, stronger effect = lower value 0.993 | locus YJL166W, strain qcr8, stronger effect = lower value 0.977 | locus YJL168C, strain set2, stronger effect = lower value 1 | locus YJL187C, strain SWE1, stronger effect = lower value 0.98 | locus YJR043C, strain POL32, stronger effect = lower value 0.907
0.593 (active) and 1.02 (inactive): locus YJL095W, strain BCK1, stronger effect = lower value
0.393 (active) and 1.02 (inactive): locus YHR030C, strain SLT2, stronger effect = lower value
active: locus YBR021W, strain FUR4, stronger effect = lower value 0.201 | locus YDL074C, strain BRE1, stronger effect = lower value 0.645 | locus YDL192W, strain arf1, stronger effect = lower value 0.797 | locus YDR101C, strain arx1, stronger effect = lower value 0.866 | locus YDR502C, strain sam2, stronger effect = lower value 0.908 | locus YER155C, strain BEM2, stronger effect = lower value 0.792 | locus YGL086W, strain mad1, stronger effect = lower value 0.838 | locus YGR078C, strain PAC10, stronger effect = lower value 0.828 | locus YGR252W, strain gcn5, stronger effect = lower value 0.705 | locus YHR129C, strain ARP1, stronger effect = lower value 0.898 | locus YIL066C, strain RNR3, stronger effect = lower value 0.862 | locus YIL073C, strain SPO22, stronger effect = lower value 0.594 | locus YJL187C, strain SWE1 (second series), stronger effect = lower value 0.863
